# According to PubChem BioAssay AID1159580 (chemical genetic matrix, 2015):
# Values joined by “and” are separate entries in the source; they are usually repeats but may differ in a detail not shown here. Equal values may be shown once. Out of some 5,500 compounds screened, about 2,000 (36%) were called active. Roughly 18% stayed inconclusive and do not appear here. Rule as the data show it: active = normalized growth mostly below about 0.91 (no sharp cut-off); inconclusive = no clear call, values can overlap the other calls; inactive = mostly above about 0.92. This is one part of the list.
# Test: chemical genetic growth profiling, strain panel (AID 1159580);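 also: tested at 20 µM; growth read once vehicle control cultures reached saturation at 30 °C; 1 = growth at the plate median or of vehicle wells; lower values mean less growth of the strain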
# Details: S. cerevisiae deletion strains, growth OD
smiles,measurement,setting,value
S=c1[nH]c2ccccc2s1,normalized growth,"locus YAL013W, strain DEP1, stronger effect = lower value",1 (inactive)
same,normalized growth,"locus YAL021C, strain ccr4, stronger effect = lower value",0.941 (inactive)
same,normalized growth,"locus YAL026C, strain drs2, stronger effect = lower value",0.891 (active)
same,normalized growth,"locus YAL030W, strain snc1, stronger effect = lower value",0.992 (inactive)
same,normalized growth,"locus YBL061C, strain skt5, stronger effect = lower value",0.986 (inactive)
same,normalized growth,"locus YBR009C, strain hhf1, stronger effect = lower value",0.972 (inactive)
same,normalized growth,"locus YBR021W, strain FUR4, stronger effect = lower value",1.06 (inactive)
same,normalized growth,"locus YBR023C, strain chs3, stronger effect = lower value",1.01 (inactive)
same,normalized growth,"locus YBR171W, strain sec66, stronger effect = lower value",0.965 (inactive)
same,normalized growth,"locus YBR229C, strain ROT2, stronger effect = lower value",0.989 (inactive)
same,normalized growth,"locus YBR231C, strain swc5, stronger effect = lower value",0.946 (inactive)
same,normalized growth,"locus YBR279W, strain paf1, stronger effect = lower value",0.982 (inactive)
same,normalized growth,"locus YCL011C, strain gbp2, stronger effect = lower value",0.966 (inactive)
same,normalized growth,"locus YCL016C, strain dcc1, stronger effect = lower value",1.02 (inactive)
same,normalized growth,"locus YCL029C, strain bik1, stronger effect = lower value",0.989 (inactive)
same,normalized growth,"locus YCL069W, strain vba3, stronger effect = lower value",0.983 (inactive)
same,normalized growth,"locus YCR088W, strain abp1, stronger effect = lower value",0.981 (inactive)
same,normalized growth,"locus YDL005C, strain med2, stronger effect = lower value",0.996 (inactive)
same,normalized growth,"locus YDL035C, strain GPR1, stronger effect = lower value",0.948 (inactive)
same,normalized growth,"locus YDL040C, strain nat1, stronger effect = lower value",0.983 (inactive)
same,normalized growth,"locus YDL074C, strain BRE1, stronger effect = lower value",0.975 (inactive)
same,normalized growth,"locus YDL101C, strain DUN1, stronger effect = lower value",0.99 (inactive)
same,normalized growth,"locus YDL134C, strain PPH21, stronger effect = lower value",0.985 (inactive)
same,normalized growth,"locus YDL185W, strain tfp1, stronger effect = lower value",0.979 (inactive)
same,normalized growth,"locus YDL192W, strain arf1, stronger effect = lower value",0.985 (inactive)
same,normalized growth,"locus YDR001C, strain nth1, stronger effect = lower value",0.992 (inactive)
same,normalized growth,"locus YDR069C, strain doa4, stronger effect = lower value",0.951 (inactive)
same,normalized growth,"locus YDR101C, strain arx1, stronger effect = lower value",1.01 (inactive)
same,normalized growth,"locus YDR137W, strain rgp1, stronger effect = lower value",0.808 (active)
same,normalized growth,"locus YDR150W, strain NUM1, stronger effect = lower value",0.986 (inactive)
same,normalized growth,"locus YDR159W, strain sac3, stronger effect = lower value",0.992 (inactive)
same,normalized growth,"locus YDR162C, strain NBP2, stronger effect = lower value",0.986 (inactive)
same,normalized growth,"locus YDR195W, strain ref2",1.18 [resistant] (active)
same,normalized growth,"locus YDR297W, strain sur2, stronger effect = lower value",0.97 (inactive)
same,normalized growth,"locus YDR318W, strain mcm21, stronger effect = lower value",0.996 (inactive)
same,normalized growth,"locus YDR334W, strain swr1, stronger effect = lower value",0.972 (inactive)
same,normalized growth,"locus YDR335W, strain msn5, stronger effect = lower value",0.984 (inactive)
same,normalized growth,"locus YDR388W, stronger effect = lower value",0.987 (inactive)
same,normalized growth,"locus YDR392W, strain spt3, stronger effect = lower value",0.879 (inactive)
same,normalized growth,"locus YDR502C, strain sam2, stronger effect = lower value",1 (inactive)
same,normalized growth,"locus YEL003W, strain gim4, stronger effect = lower value",0.952 (inactive)
same,normalized growth,"locus YEL037C, strain rad23, stronger effect = lower value",0.975 (inactive)
same,normalized growth,"locus YEL061C, strain CIN8 (second series), stronger effect = lower value",0.973 (inactive)
same,normalized growth,"locus YEL061C, strain CIN8, stronger effect = lower value",1.01 (inactive)
same,normalized growth,"locus YER015W, strain faa2, stronger effect = lower value",0.965 (inactive)
same,normalized growth,"locus YER016W, strain bim1, stronger effect = lower value",0.987 (inactive)
same,normalized growth,"locus YER110C, stronger effect = lower value",0.998 (inactive)
same,normalized growth,"locus YER111C, strain swi4, stronger effect = lower value",0.979 (inactive)
same,normalized growth,"locus YER155C, strain BEM2 (second series), stronger effect = lower value",0.986 (inactive)
same,normalized growth,"locus YER155C, strain BEM2, stronger effect = lower value",0.986 (inactive)
same,normalized growth,"locus YER167W, strain BCK2, stronger effect = lower value",1.02 (inactive)
same,normalized growth,"locus YFR010W, strain ubp6, stronger effect = lower value",0.95 (inactive)
same,normalized growth,"locus YGL078C, strain dbp3, stronger effect = lower value",1.02 (inactive)
same,normalized growth,"locus YGL086W, strain mad1, stronger effect = lower value",0.965 (inactive)
same,normalized growth,"locus YGL167C, strain pmr1, stronger effect = lower value",0.995 (inactive)
same,normalized growth,"locus YGL173C, strain kem1, stronger effect = lower value",0.91 (inactive)
same,normalized growth,"locus YGL227W, strain vid30, stronger effect = lower value",0.996 (inactive)
same,normalized growth,"locus YGL240W, strain doc1, stronger effect = lower value",0.923 (inactive)
same,normalized growth,"locus YGL248W, strain PDE1, stronger effect = lower value",0.991 (inactive)
same,normalized growth,"locus YGL253W, strain hxk2, stronger effect = lower value",0.938 (inactive)
same,normalized growth,"locus YGR078C, strain PAC10, stronger effect = lower value",0.958 (inactive)
same,normalized growth,"locus YGR135W, strain pre9, stronger effect = lower value",0.964 (inactive)
same,normalized growth,"locus YGR229C, strain SMI1, stronger effect = lower value",0.804 (active)
same,normalized growth,"locus YGR252W, strain gcn5, stronger effect = lower value",0.691 (active)
same,normalized growth,"locus YHR013C, strain ard1, stronger effect = lower value",1.02 (inactive)
same,normalized growth,"locus YHR027C, strain rpn1, stronger effect = lower value",0.903 (active)
same,normalized growth,"locus YHR030C, strain SLT2, stronger effect = lower value",1 (inactive) and 0.821 (active)
same,normalized growth,"locus YHR079C, strain IRE1 (second series), stronger effect = lower value",1.01 (inactive)
same,normalized growth,"locus YHR079C, strain IRE1, stronger effect = lower value",0.78 (active)
same,normalized growth,"locus YHR094C, strain hxt1, stronger effect = lower value",1.02 (inactive)
same,normalized growth,"locus YHR129C, strain ARP1, stronger effect = lower value",0.992 (inactive)
same,normalized growth,"locus YHR142W, strain chs7, stronger effect = lower value",1.01 (inactive)
same,normalized growth,"locus YHR200W, strain rpn10, stronger effect = lower value",1.01 (inactive)
same,normalized growth,"locus YIL066C, strain RNR3, stronger effect = lower value",0.986 (inactive)
same,normalized growth,"locus YIL073C, strain SPO22, stronger effect = lower value",0.844 (inactive)
same,normalized growth,"locus YIL125W, strain kgd1, stronger effect = lower value",1.01 (inactive)
same,normalized growth,"locus YIR030C, strain dcg1, stronger effect = lower value",1.01 (inactive)
same,normalized growth,"locus YJL092W, strain hpr5, stronger effect = lower value",0.984 (inactive)
same,normalized growth,"locus YJL095W, strain BCK1 (second series), stronger effect = lower value",0.975 (inactive)
same,normalized growth,"locus YJL095W, strain BCK1, stronger effect = lower value",0.99 (inactive) and 0.818 (active)
same,normalized growth,"locus YJL115W, strain asf1, stronger effect = lower value",0.983 (inactive)
same,normalized growth,"locus YJL129C, strain trk1, stronger effect = lower value",0.966 (inactive)
same,normalized growth,"locus YJL134W, strain LCB3, stronger effect = lower value",1 (inactive)
same,normalized growth,"locus YJL154C, strain vps35, stronger effect = lower value",0.983 (inactive)
same,normalized growth,"locus YJL164C, strain tpk1, stronger effect = lower value",1 (inactive)
same,normalized growth,"locus YJL166W, strain qcr8, stronger effect = lower value",0.962 (inactive)
same,normalized growth,"locus YJL168C, strain set2, stronger effect = lower value",0.996 (inactive)
same,normalized growth,"locus YJL187C, strain SWE1 (second series), stronger effect = lower value",0.964 (inactive)
same,normalized growth,"locus YJR043C, strain POL32, stronger effect = lower value",1 (inactive)
same,normalized growth,"locus YJR066W, strain TOR1, stronger effect = lower value",0.732 (active)
same,normalized growth,"locus YJR075W, strain HOC1, stronger effect = lower value",1.02 (inactive)
